From PubChem BioAssay
KCNQ2 block – inhibitors of rat KCNQ2 potassium channel | actives 1.1% (n = 310,000) | CHO-K1 KCNQ2, FluxOR thallium flux, 20 min; active compounds read low | AID 2156 | B-score at 10 µM | O88943;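 active means fluorescence ratio B-score at most minus 3 library SDs, with starting brightness B-score within 2 library SDs, cut at about -5.5 in these data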
Target sequence (O88943 whole entry, looked up): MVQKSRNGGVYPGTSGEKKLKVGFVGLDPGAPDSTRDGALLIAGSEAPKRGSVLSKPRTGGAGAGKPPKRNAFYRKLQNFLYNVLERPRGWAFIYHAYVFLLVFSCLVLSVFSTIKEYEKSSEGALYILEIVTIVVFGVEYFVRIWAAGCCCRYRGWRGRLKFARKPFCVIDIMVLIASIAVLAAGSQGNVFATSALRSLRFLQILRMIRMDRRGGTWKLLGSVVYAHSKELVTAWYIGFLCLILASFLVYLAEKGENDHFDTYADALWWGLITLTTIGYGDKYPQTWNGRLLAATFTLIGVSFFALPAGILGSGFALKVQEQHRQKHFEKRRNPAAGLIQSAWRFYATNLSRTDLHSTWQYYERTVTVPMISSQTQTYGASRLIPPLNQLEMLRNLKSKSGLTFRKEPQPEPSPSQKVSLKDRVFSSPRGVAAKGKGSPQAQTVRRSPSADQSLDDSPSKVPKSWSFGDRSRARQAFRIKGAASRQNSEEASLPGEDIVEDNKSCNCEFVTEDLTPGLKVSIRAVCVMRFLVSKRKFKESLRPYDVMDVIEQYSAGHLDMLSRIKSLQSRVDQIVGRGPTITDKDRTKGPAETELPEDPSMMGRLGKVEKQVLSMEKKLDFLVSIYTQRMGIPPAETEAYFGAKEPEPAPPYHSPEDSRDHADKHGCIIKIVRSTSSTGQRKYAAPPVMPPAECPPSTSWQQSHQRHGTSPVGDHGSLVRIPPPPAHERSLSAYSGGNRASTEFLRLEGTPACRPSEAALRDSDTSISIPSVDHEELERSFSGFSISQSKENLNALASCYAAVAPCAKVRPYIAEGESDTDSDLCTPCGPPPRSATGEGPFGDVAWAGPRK
KCNQ2 pot – potentiators of rat KCNQ2 potassium channel; AID 2239; B-score at 10 µM; CHO-K1 KCNQ2, FluxOR thallium flux fluorescence; active compounds read high; actives 0.54% (n = 310,000); O88943;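 active means fluorescence ratio B-score at least 3 SD of library B-scores, with initial fluorescence B-score within 3 of them, cut at about 5.3 in these data; same plate scores as AID 2156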;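 further: B-score of peak minus minimum over baseline fluorescence ratio after K+ and Tl+ stimulus; positive B-score means potentiation of KCNQ2 with more thallium influx and brighter signal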
Active calls of the source: *; i = inactive; . = not tested or not shown. In the library only some 1.6% were active in any assay of this set; here they are far more common.

SMILES | KCNQ2 block | KCNQ2 pot
O=C(CCS(=O)(=O)c1ccc(Br)cc1)NCc1ccco1 | i | 0.01
Fc1ccccc1-c1nc(-c2ccc(Cl)cc2)no1 | i | .
COc1cccc(C(=O)NCC(c2cccs2)N2CCc3ccccc32)c1 (configuration not stated) | i | .
CSCC(=O)N1CCCC(N2CCN(c3cccc(C(F)(F)F)c3)CC2)C1 (configuration not stated) | -6.8* | -6.8
Cn1c(=O)oc2cc(S(=O)(=O)NCCN3CCCCCC3)ccc21 | i | .
CCC1(CC)C(=O)C2=C3C1[C@H](C(=O)OC)CC(C(=O)OC)C[C@H]3n1c(=O)n(C)c(=O)n1[C@H]2C (some centres not stated) | -7.5* | -7.5
Cc1cccnc1NC(=O)C12CCC(C)(C(=O)O1)C2(C)C (configuration not stated) | i | 0.89
CC(C)COc1ccc(Br)cc1CNC(C)(C)C | i | .
Clc1cccc(Cl)c1COn1nnc2ccccc21 | i | .
C=CCOc1c(Br)cc(CNc2ccc(NC(=O)C(C)C)cc2)cc1OCC | i | 8.3*
CC(=O)Nc1cc(S(=O)(=O)Nc2cccc(C)c2)c(C)cc1C | i | 0.39
Cc1cc(C)c(C)c(S(=O)(=O)NCC(=O)O)c1C | i | 0.38
CCCCN=C(Nc1ccc(Cl)cc1)c1cccnc1 | i | 1.5
O=C(CCNc1ccc(F)cc1)c1cccc([N+](=O)[O-])c1 | i | .
COc1cccc(C(c2nnnn2CCc2ccccc2)N2CCN(c3ccccc3)CC2)c1OC (configuration not stated) | -6.7* | -6.7
COc1cc2[nH]c(=O)n(CCCCCC(=O)N3CCN(c4ccccc4)CC3)c(=O)c2cc1OC | -8.3* | -8.3
COc1cc2ccc3c(CCN(C)C)cc(OC)c(OC)c3c2cc1OC | i | 1.3
Cc1ccc(-c2nn(-c3ccccc3)cc2CO)cc1 | i | .
CCn1c(SCc2ccccc2)nc2ccccc2c1=O | i | 8.2*
CCn1c(/C=C/c2ccccc2)nc2ccccc21 | i | .
O=C(NCC1CCCO1)C(=O)NCC(c1ccco1)N1CCN(c2ccc(F)cc2)CC1 (configuration not stated) | i | 0.19
O=C(CN(C(=O)CNS(=O)(=O)c1ccc(F)cc1)c1ccccc1F)NCc1ccco1 | i | .
Oc1ccc(N=Cc2ccc(OCc3ccccc3)cc2)cc1 | i | 1.1
O=C(C[n+]1cc(Br)cc2ccccc21)c1ccc(Br)cc1 | -6.1* | -6.1
COc1ccc(OC)c(/C=N/NC(=O)c2ccc3nc[nH]c3c2)c1 | i | 2.1
SMILES | KCNQ2 block | KCNQ2 pot
Nc1cccc(Oc2c(F)c(F)c(Oc3cccc(N)c3)c(F)c2F)c1 | i | .
Cc1cc(C)nc(N=Nc2c(O)n(Cc3ccc(Cl)cc3)c3ccccc23)n1 | -5.9* | -5.9
CCC(C)C(NS(=O)(=O)c1ccc(C)cc1)C(=O)O (configuration not stated) | i | 0.45
COC(=O)c1ccccc1S(=O)(=O)N1CCCC(c2nc3c(nnn3Cc3ccc(C)cc3)c(=O)[nH]2)C1 (configuration not stated) | i | .
CS(=O)(=O)c1ccc2nc(NC(=O)c3ccco3)sc2c1 | i | 0.64
Cc1cc(C)c(S(=O)(=O)N2CCC(C(=O)NCc3ccncc3)CC2)c(C)c1 | i | 0.36
CCOC(=O)C(C)CC(C)C(=O)N1CCOCCOCCN(C(=O)C(C)CC(C)C(=O)OCC)CCOCC1 (configuration not stated) | i | 0.55
O=C(NCCCN1CCOCC1)c1cc(Cl)ccc1[N+](=O)[O-] | i | 1.2
Cc1cccc(N=CC=C2OC(C)(C)C(C)(C)O2)c1 | i | .
O=C(NNC(=O)c1ccc(Br)o1)c1ccc(NC(=O)c2ccccc2)cc1 | i | .
O=C(c1c[nH]c2ccc(S(=O)(=O)N3CCOCC3)cc2c1=O)N1CCCC1 | i | .
O=C(NCc1ccccc1Cl)C1CCC(=O)N(C2CCCC2)C1 (configuration not stated) | i | .
CC(=O)N(CCC(Cc1ccccc1)c1ccc2c(c1)OCO2)Cc1ccc(Cl)cc1 (configuration not stated) | -10* | -10
COc1ccc(C2NC3=C(CCCC3)C(C#N)(C#N)C2(C#N)C#N)cc1 (configuration not stated) | -5.8* | -5.8
CC(C)[C@H](NC(=O)NC1CCCc2ccccc21)C(=O)O (some centres not stated) | i | .
CN(C)CCOC(=O)c1ccc(COc2ccccc2Br)o1 | i | 1.3
O=C(Nc1nc2ccc(F)cc2s1)c1ccccn1 | i | 16*
CCCC(=O)Nc1sc(C(=O)Nc2cccc(N)c2)c(C)c1C(=O)OC | i | 0.62
Cc1ccc(NC(=S)NCc2ccc(S(N)(=O)=O)cc2)c(C)c1 | i | 0.24
CC(C)N(C(=O)CSc1nc2ccccc2n1-c1ccccc1)C(C)C | -6* | -6
CCN(Cc1ccccc1)C(c1ccc(C)cc1)c1nnnn1C(C)(C)C (configuration not stated) | -11* | -11
COc1ccc(NC(=O)Cc2ccc(Cl)c(Cl)c2)cn1 | i | .
COc1ccc(CNC(=O)C2CCCN(Cc3nc(-c4cccc(C)c4)oc3C)C2)cc1 (configuration not stated) | -6.4* | -6.4
O=C(Nc1ccc(OCc2ccccc2)cc1)c1cccnc1 | i | 0.6
c1ccc2c(Nc3nc(N4CCOCC4)c4ccccc4n3)cccc2c1 | -6.5* | -6.5
SMILES | KCNQ2 block | KCNQ2 pot
CCn1c(N2CCN(S(=O)(=O)c3ccccc3C(F)(F)F)CC2)nc2ccccc21 | i | .
Cc1ccc(S(=O)(=O)N(C)C)cc1NC(=O)COC(=O)CCC1CCCC1 | i | .
COc1cc2c(cc1OC)C(c1ccco1)CC(=O)N2 (configuration not stated) | i | .
COc1cc(/C=N/NC(=O)CC#N)cc(Br)c1O | i | 2.8
Cc1nc2ccccc2c(=O)n1NC(=O)C1CCC(C(C)(C)C)CC1 (configuration not stated) | i | 2.3
O=C(c1ccc(-c2cccc(C(F)(F)F)c2)o1)N1CCCCCCC1 | -6.2* | -6.2
CCN(CC)S(=O)(=O)c1cccc(NC(=O)COc2ccc(F)cc2Br)c1 | -7.6* | -7.6
C/C(=N\NC(=O)CNC(=O)c1ccccc1F)c1ccco1 | i | .
CCOC(=O)C1(CCOc2ccccc2)CCN(Cc2cccc3nonc23)CC1 | -6.2* | -6.2
COC(=O)c1ccc(C(=O)OC)c(N)c1 | -5.7* | -5.7
CC(=O)N1CCN(C2=Nc3cccc4cccc2c34)CC1 | i | .
COc1ccc(NN=Nc2nc3c([nH]2)c(=O)n(C)c(=O)n3C)cc1 | i | .
CCc1ccc2[nH]c(=O)c(C(c3nnnn3CC3CCCO3)N3CCCc4ccccc43)cc2c1 (configuration not stated) | i | 7.2*
CCN(CC)CCn1c(NCc2nc3ccccc3n2Cc2ccccc2)nc2ccccc21 | -6.2* | -6.2
Oc1ccccc1-c1nc(NCCN2CCOCC2)c2ccccc2n1 | -8.2* | -8.2
CCOC(=O)[C@@H]1[C@H]2COc3ccc(Br)cc3[C@@H]2N2C(=O)N(c3ccc(C(F)(F)F)cc3)C(=O)[C@]12C | i | .
COc1cc2c(c3oc(-c4ccccc4)cc(=O)c13)C=CC(C)(C)O2 | -6* | -6
Cc1cc(C(=O)OC(C(=O)Nc2ccc(C)c(Cl)c2)c2ccccc2)c(C)o1 (configuration not stated) | -5.8* | -5.8
Cc1cc(C)n(CC(O)COc2ccccc2C(=O)Nc2ccccc2)n1 (configuration not stated) | -6.6* | -6.6
Cc1ccc(CNC(=O)[C@H](C)N2C(=O)N3CCc4c([nH]c5ccccc45)[C@@]3(C)C2=O)cc1 | i | 0.06
Cc1cccc(C)c1OCC(=O)NCc1ccccc1 | -6.4* | -6.4
COc1ccc(OC2CCN(S(=O)(=O)c3cccc(F)c3)CC2)cc1 | i | .
